Test results reported in PubChem BioAssay (NCATS).
Records with an inconclusive call do not appear. Unmarked numbers belong to inactive results. Activity calls are given as the source filed them. Calls come from the whole dose curve; as a rule, active = well fitted cell-killing curve with a large enough effect; inconclusive = small, poorly fitted or top-dose-only effect; inactive = flat fitted curve, though single readings scatter.

Assay: qHTS of pediatric cancer cell lines to identify multiple opportunities for drug repurposing: Primary screen for DAOY cells (AID 1347090); note: nearly all actives have a fitted effect of over 55% in size
Settings: DAOY medulloblastoma viability, CellTiter-Glo luminescence, 48 h; series mostly up to 46 µM; activity change, negative = cytotoxic: at the top concentration
From the text: Drug repurposing or repositioning has been offered as a strategy for drug development in oncology programs. This approach has special potential for childhood cancers and other rare or orphan diseases, where the expected return on new drug development has been a disincentive to pharmaceuticals.
In this project we exploit the poly-pharmacology of drugs to discover new indications via phenotypic screening of a panel of 19 well-characterized cell lines derived from solid tumors seen in children and adolescents. The goal is to identify approved drugs with previously unrecognized anticancer properties that has the potential to reveal new mechanisms and biological processes involved in carcinogenesis or drug resistance. We employed a titration-based paradigm (quantitative high-throughput screening or qHTS), where all compounds were tested at multiple concentrations for their effect on cell viability. Concentration-response curves (CRCs) were derived directly from the primary screen, and both potency and efficacy values were used to identify compounds with robust bioactivity profiles. We screened the NIH Chemical Genomics Center (NCGC) Pharmaceutical Collection (NPC) and Mechanism Interrogation Plate (MIPE) small molecule collections of approved and investigational compounds against these cell lines; and measured metabolically active cells after 48 hours of compound treatment as a proxy for cell viability.
Assay Submitter: Nathalia J. Martinez, National Center for Advancing Translational Sciences, National Institutes of Health, Rockville, MD, USA; email: natalia.martinez@nih.gov
[1] Shen, M et al. Quantitative high-throughput phenotypic screening of pediatric cancer cell lines identifies multiple opportunities for drug repurposing. Oncotarget 2017 Dec 19;9(4):4758-4772. PMID 29435139.
The cells were obtained from University of North Carolina (UNC), Pediatric Preclinical Testing Program (PPT), and Coriell Institute (CI).
qHTS cell viability assay:
Cells were assayed in growth media at a density of 500-1,000 cells/well. Five microliters of cells were dispensed into 1,536-well, white, solid-bottom, TC-treated plates (Greiner Bio One) using a multidrop dispenser and incubated at 37 degrees C, 5% CO2, under a humidified atmosphere for 5 hours. Twenty-three nanoliters of compounds and controls (neutral control DMSO or positive control bortezomib at final concentration of 2.3 µM) were subsequently transferred by Kalypsys pintool. For primary screens, the MIPE collection was tested at 11-point dilutions (final concentrations range from 0.78 nM to 46 µM) and the NPC collection at 8-point dilutions (final concentrations range from 0.59 nM to 46 µM). Compounds tested in follow-up screens were assayed at 11-point dilutions. Cells were incubated for 48 hours, followed by addition of 3 uL of CellTiter-Glo (Promega). After a 15 min incubation at room temperature, samples were analyzed for luminescence intensity using a ViewLux High-throughput CCD imager equipped with clear filters.
Potency is the fitted concentration of half-maximal effect.

First: CCN1CCCC1=O
Second: Cc1ccc(C(=O)C(C)CN2CCCCC2)cc1 (stereo not given)
The “activity change, negative = cytotoxic” value of the first is higher: 7.86% for the first, -3.91% for the second.

Compared with CC(=O)OCC(=O)[C@@]1(O)[C@H](C)C[C@H]2[C@@H]3CCC4=CC(=O)C=C[C@]4(C)[C@@]3(F)[C@@H](O)C[C@@]21C, C[C@@H]1C[C@H]2[C@@H]3CCC4=CC(=O)C=C[C@]4(C)[C@@]3(F)[C@@H](O)C[C@]2(C)[C@H]1C(=O)CO is higher in “activity change, negative = cytotoxic” value: 0.62% for the first, 5.22% for the second.

First: CCN(CC)CCNC(=O)COc1ccc(Cl)cc1
Second: COC(=O)CCc1ccc(OCC(O)CNC(C)C)cc1 (stereo not given)
The “activity change, negative = cytotoxic” value of the first is higher: 1.47% for the first, -7.87% for the second.

Compared with COc1cc2c(cc1OC)C(C(C(=O)N(CCc1ccc(OC)c(OC)c1OC)CCc1ccc(OC)c(OC)c1OC)c1ccccc1)=NCC2 (stereo not given), O=C1OC2(c3ccc(O)cc3Oc3cc(O)ccc32)c2ccccc21 is lower in “activity change, negative = cytotoxic” value: -6.5% for the first, -13.9% for the second.

Compared with CCN(CC)C(=O)/C(C#N)=C/c1cc(O)c(O)c([N+](=O)[O-])c1, C=CCc1ccc(O)c(OC)c1 is higher in “activity change, negative = cytotoxic” value: -20.1% for the first, 1.48% for the second.

Going from CC1(C)OC[C@@H](COC(=O)CCc2ccc(OC[C@@H](O)CNCCNC(=O)N3CCOCC3)cc2)O1 to CCCCS(=O)(=O)N[C@@H](Cc1ccc(OCCCCC2CCNCC2)cc1)C(=O)O, the “activity change, negative = cytotoxic” value falls from 4.53% to 4.26%.

First: COc1cc(C(=S)N2CCOCC2)cc(OC)c1OC
Second: COc1ccc(OC)c(C(O)CNC(=O)CN)c1 (stereo not given)
The “activity change, negative = cytotoxic” value of the first is lower: 0.683% for the first, 9.14% for the second.

First: CC(=O)OCC(=O)[C@@]12N=C(C)O[C@@H]1C[C@H]1[C@@H]3CCC4=CC(=O)C=C[C@]4(C)[C@H]3[C@@H](O)C[C@@]12C
Second: C=C1C[C@H]2[C@@H]3C=C(C)C4=CC(=O)CC[C@]4(C)[C@H]3CC[C@]2(C)[C@@]1(OC(C)=O)C(C)=O
The “activity change, negative = cytotoxic” value of the first is lower: -11.2% for the first, -4.43% for the second.

Compared with CCCCCCCCCCOCC(O)CN (stereo not given), CCN(CCCc1ccccc1)CCCc1ccccc1 is higher in “activity change, negative = cytotoxic” value: -19.9% for the first, 0.924% for the second.

Compared with C/C=C/c1ccc(OC)cc1, Nc1ccc(C(=O)O)cc1 is higher in “activity change, negative = cytotoxic” value: -2.68% for the first, 3.14% for the second.

Going from COC(=O)[C@@H]1CC2=CC(=O)CC[C@]2(C)[C@@]23O[C@@H]2C[C@@]2(C)[C@@H](CC[C@@]24CCC(=O)O4)[C@H]13 to C[C@]12CC[C@H]3[C@@H](CCC4=CC(=O)CC[C@@]43C)[C@@H]1CC[C@@H]2C(=O)CO, the “activity change, negative = cytotoxic” value falls from 3.76% to -8.25%.

Compared with CNCC[C@@H](Oc1ccccc1C)c1ccccc1, CC(C)NC[C@@H](O)COc1cccc2ccccc12 is lower in “activity change, negative = cytotoxic” value: -0.2% for the first, -6.19% for the second.

First: C#C[C@]1(OC(C)=O)CC[C@H]2[C@@H]3CCC4=C[C@@H](OC(C)=O)CC[C@@H]4[C@H]3CC[C@@]21C
Second: CN1[C@@H]2CC[C@H]1CC(OC(=O)c1c[nH]c3ccccc13)C2 (stereo not given in full)
The “activity change, negative = cytotoxic” value of the first is lower: -25.2% for the first, 8.4% for the second.

First: Cc1ccnc(NS(=O)(=O)c2ccc(N)cc2)n1
Second: CC(=O)Oc1ccc(C(c2ccc(OC(C)=O)cc2)c2ccccn2)cc1
The “activity change, negative = cytotoxic” value of the first is higher: 8.58% for the first, -5.86% for the second.

First: Nc1nc2ncc(CNc3ccc(C(=O)N[C@@H](CCC(=O)O)C(=O)O)cc3)nc2c(=O)[nH]1
Second: O=C(CCCN1CCC(O)(c2ccc(Br)cc2)CC1)c1ccc(F)cc1
The “activity change, negative = cytotoxic” value of the first is higher: 3.99% for the first, 2.91% for the second.

Compared with O=C(Nc1ccc(Oc2ccc(Cl)cc2)c(Cl)c1)c1cc(I)cc(I)c1O, CC(C)=CCC1C(=O)N(c2ccccc2)N(c2ccccc2)C1=O is higher in “activity change, negative = cytotoxic” value: -13.8% for the first, -7.06% for the second.

Compared with CC(C)(C(=O)c1cccnc1)c1cccnc1, C[C@@H](CN(C)C)CN1c2ccccc2Sc2ccccc21 is lower in “activity change, negative = cytotoxic” value: -3.67% for the first, -11.3% for the second.

For COc1cccc2c1C(=O)c1c(O)c3c(c(O)c1C2=O)C[C@@](O)(C(C)=O)C[C@@H]3O[C@H]1C[C@H](N)[C@H](O)[C@H](C)O1, the Potency was 1.06 µM (active).
In the case of CCCCCCCCCCCCCCCC[N+](C)(C)CC, the Potency is reported as 13.3 µM (active).
In the case of OC[C@H]1O[C@@H](n2cnc3c(=S)nc[nH]c32)[C@H](O)[C@@H]1O, the Potency is reported as 0.422 µM (active).
For CCCCCCC[N+](CC)(CC)CCCCc1ccc(Cl)cc1, the Potency was 26.6 µM (active).

In the case of Cc1cccn2c(=O)c(-c3nnn[nH]3)cnc12, the “activity change, negative = cytotoxic” value is reported as -1.32% [at 16.1 µM].

For CCn1cc(C(=O)O)c(=O)c2cnc(N3CCCC3)nc21, the activity change, negative = cytotoxic was -3.72% [at 9.22 µM].
